Reference: PubChem BioAssay (NCATS)
Records with an inconclusive call do not appear. Calls of active or inactive are those of the source. Unless noted, the call rests on the fitted dose curve.

What was measured:
[1] = qHTS for Inhibitors of the Functional Ribonucleoprotein Complex (vRNP) of Lassa (LASV) Arenavirus: LASV Primary Screen - GLuc reporter signal (AID 1347082; calls by dose curve; tested in HEK293 reporter line; further: nearly all actives have a fitted effect of over 60% in size); settings: LASV minigenome vRNP, Gaussia luciferase reporter; series mostly up to 57.5 µM
[2] = qHTS for Inhibitors of the Functional Ribonucleoprotein Complex (vRNP) of Lassa (LASV) Arenavirus: Viability assay - alamar blue signal for LASV Primary Screen (AID 1347083; calls by dose curve; tested in HEK293 reporter line; further: nearly all actives have a fitted effect of over 80% in size); settings: cell viability, alamar blue fluorescence (LASV minigenome counter-screen); series mostly up to 57.5 µM
[3] = qHTS for Inhibitors of the Functional Ribonucleoprotein Complex (vRNP) of Lymphocytic Choriomeningitis Arenaviruses (LCMV): Viability assay - alamar blue signal for LCMV Primary Screen (AID 1347085; calls by dose curve; tested in HEK293 reporter line; further: nearly all actives have a fitted effect of over 80% in size); settings: alamar blue viability counter-screen, LCMV vRNP screen cells; series mostly up to 57.5 µM
[4] = molecular target: Nucleoprotein (Lymphocytic choriomeningitis virus (strain Armstrong)) (UniProt P09992); assay: qHTS for Inhibitors of the Functional Ribonucleoprotein Complex (vRNP) of Lymphocytic Choriomeningitis Arenaviruses (LCMV): LCMV Primary Screen - GLuc reporter signal (AID 1347086); settings: LCMV minigenome vRNP cell assay, Gaussia luciferase reporter; series mostly up to 57.5 µM; further: nearly all actives have a fitted effect of over 70% in size
Chain of Nucleoprotein (Lymphocytic choriomeningitis virus (strain Armstrong)) (P09992 whole entry, looked up): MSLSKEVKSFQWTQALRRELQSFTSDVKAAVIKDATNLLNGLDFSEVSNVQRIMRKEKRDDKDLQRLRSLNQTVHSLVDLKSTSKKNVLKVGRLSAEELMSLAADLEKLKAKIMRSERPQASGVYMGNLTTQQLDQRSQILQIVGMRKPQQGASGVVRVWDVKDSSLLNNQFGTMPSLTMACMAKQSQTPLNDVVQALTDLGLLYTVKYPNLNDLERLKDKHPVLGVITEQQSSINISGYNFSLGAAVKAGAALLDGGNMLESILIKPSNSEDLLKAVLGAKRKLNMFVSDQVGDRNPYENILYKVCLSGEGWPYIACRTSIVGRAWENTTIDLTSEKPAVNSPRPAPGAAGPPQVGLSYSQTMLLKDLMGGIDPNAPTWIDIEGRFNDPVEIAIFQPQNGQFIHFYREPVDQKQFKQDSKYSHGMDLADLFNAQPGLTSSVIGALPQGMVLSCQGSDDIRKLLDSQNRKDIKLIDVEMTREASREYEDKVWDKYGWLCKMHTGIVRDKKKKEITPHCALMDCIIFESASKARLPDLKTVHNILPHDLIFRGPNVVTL

Measured: Potency

CC(CC1c2ccccc2CCc2ccccc21)CN(C)C (stereo not drawn)
inactive: all assays above

Oc1ccc(C(O)CNCCCCCCNCC(O)c2ccc(O)c(O)c2)cc1O (stereo not drawn)
inactive: all assays above

CC(C)(C)CC(C)(C)c1ccc(O)c(Cc2ccc(Cl)cc2Cl)c1
inactive: all assays above

O=C1c2ccccc2C(=O)C1c1ccccc1
inactive: all assays above

C/C=C/c1ccc(O)c(OC)c1
inactive: all assays above

C=CCOc1cc(Cl)ccc1C(=O)NCCN(CC)CC
inactive: all assays above

CCOC(=O)c1ccc(OC(=O)CCCCCN=C(N)N)cc1
inactive: all assays above

C/C=C/C(=O)N(CC)c1ccccc1C
inactive: all assays above

COc1cc2c(cc1OC)-c1cc(=Nc3c(C)cc(C)cc3C)n(C)c(=O)n1CC2
inactive: all assays above

CNCCC(Oc1ccccc1OC)c1ccccc1 (stereo not drawn)
inactive: all assays above

CCOC(=O)[C@@](C)(N)Cc1ccc(O)c(O)c1
inactive: all assays above

C#C[C@]1(O)CC[C@H]2[C@@H]3CCc4cc(OC)ccc4[C@H]3CC[C@@]21C
inactive: all assays above

Clc1ccc(Cn2c(CN3CCCC3)nc3ccccc32)cc1
inactive: all assays above

CCCCCCOC(=O)NC(=N)c1ccc(NCc2nc3cc(C(=O)N(CCC(=O)OCC)c4ccccn4)ccc3n2C)cc1
inactive: all assays above

N[C@H](C(=O)O)c1ccc(O)cc1
inactive: all assays above

O=C1C(CCS(=O)c2ccccc2)C(=O)N(c2ccccc2)N1c1ccccc1 (stereo not drawn)
inactive: all assays above

CCOC(=O)C(C#N)=C(c1ccccc1)c1ccccc1
inactive: all assays above

CC1CCc2cc(F)cc3c(=O)c(C(=O)O)cn1c23 (stereo not drawn)
inactive: all assays above

Cc1c(N)c(=O)n(-c2ccccc2)n1C
inactive: all assays above

CCCCCC1Nc2cc(C(F)(F)F)c(S(N)(=O)=O)cc2S(=O)(=O)N1 (stereo not drawn)
inactive: all assays above

Clc1ccc(C(Cn2ccnc2)OCc2ccsc2Cl)c(Cl)c1 (stereo not drawn)
inactive: all assays above

NS(=O)(=O)c1cc2c(cc1Cl)NCNS2(=O)=O
inactive: all assays above

C[C@H](CCC(=O)O)[C@H]1CC[C@H]2[C@@H]3C(=O)C[C@@H]4CC(=O)CC[C@]4(C)[C@H]3CC(=O)[C@]12C
inactive: all assays above

OC[C@H]1O[C@@H](O[C@@H]2[C@@H](CO)O[C@](O)(CO)[C@H]2O)[C@H](O)[C@@H](O)[C@H]1O
inactive: all assays above

Nc1ccn([C@H]2CC[C@@H](CO)O2)c(=O)n1
inactive: all assays above

CCCCCOc1ccc(C2SC(=O)NC2=O)cc1OCC (stereo not drawn)
inactive: all assays above

COc1nc(C)nc(Cl)c1NC1=NCCN1
inactive: all assays above

CC(=O)N1CCN(c2ccc(O)cc2)CC1
inactive: all assays above

Nc1cc(C(F)(F)F)ccc1S
inactive: all assays above

CC(N)C(=O)OC(C)(C)Cc1ccc(Cl)cc1 (stereo not drawn)
inactive: all assays above

COc1cc2c(cc1OC)C(C(C(=O)N(CCc1ccc(OC)c(OC)c1OC)CCc1ccc(OC)c(OC)c1OC)c1ccccc1)=NCC2 (stereo not drawn)
inactive: all assays above

O=C1CC2(CCCC2)CC(=O)N1CCCCN1CCN(c2ncccn2)CC1
inactive: all assays above

CC[N+](CC)(CC(=O)Nc1c(C)cccc1C)Cc1ccccc1
inactive: all assays above

CC1=C(C)C(=O)C(C(CCCCCC(=O)O)c2ccccc2)=C(C)C1=O (stereo not drawn)
inactive: all assays above

O=c1[nH]cnc2c1ncn2[C@@H]1O[C@H](CO)[C@@H](O)[C@H]1O
inactive: all assays above

CCCCC(=O)O[C@]1(C(=O)CO)CC[C@H]2[C@@H]3CCC4=CC(=O)CC[C@]4(C)[C@H]3[C@@H](O)C[C@@]21C
inactive: all assays above

O=C(O)CN(CCOCCOCCN(CC(=O)O)CC(=O)O)CC(=O)O
inactive: all assays above

CCOC(=O)NNc1nncc2ccccc12
inactive: all assays above

CCOC(=O)n1ccn(C)c1=S
inactive: all assays above

Cc1cc(C)c(/C=C2\C(=O)Nc3ccccc32)[nH]1
inactive: all assays above

O=C(CCN1CCN(CCO)CC1)N1c2ccccc2Sc2ccc(C(F)(F)F)cc21
inactive: all assays above

CNC(=O)CN(CCN(CCN(CC(=O)[O-])CC(=O)NC)CC(=O)[O-])CC(=O)[O-].O.[Gd+3]
inactive: all assays above

CCN(CC)CC(=O)Nc1c(C)cccc1C
inactive: all assays above

Cc1cn([C@H]2C[C@H](F)[C@@H](CO)O2)c(=O)[nH]c1=O
inactive: all assays above

CC(C)(C)C(=O)C(Oc1ccc(Cl)cc1)n1ccnc1 (stereo not drawn)
inactive: all assays above

CC1(C)OC(=O)Nc2ccc(Br)cc21
inactive: all assays above

c1ccc2c(c1)CCc1ccccc1N2
inactive: all assays above

Clc1ccc(C(Cn2ccnc2)OCc2c(Cl)cccc2Cl)c(Cl)c1 (stereo not drawn)
inactive: all assays above

O=C(O)c1ccccc1Nc1cc(Cl)ccc1C(=O)O
inactive: all assays above

O=C1OC2(c3ccc(O)cc3Oc3cc(O)ccc32)c2ccccc21
inactive: all assays above

NC(=O)Cc1cccc(C(=O)c2ccccc2)c1N
inactive: all assays above

Nc1nc(=O)n([C@@H]2O[C@H](CO)[C@@H](O)[C@@H]2F)cc1I
inactive: all assays above

CCOC(=O)C1=C[C@]2(CC)CCCN3CCc4c(n1c1ccccc41)[C@@H]32
inactive: all assays above

Nc1c2c(nc3c1CCC3)CCCC2
inactive: all assays above

CCCCCCCCCCOCC(O)CN (stereo not drawn)
inactive: all assays above

Cc1c(C)n(Cc2ccccc2)c2ccc(C(=O)OCCN(C)C)cc12
inactive: all assays above

CCCc1ncc(C(=O)O)s1
inactive: all assays above

CCCCCCCCOc1ccccc1C(=O)Nc1ccc(C(=O)OCC[N+](C)(CC)CC)cc1
inactive: all assays above

O=C(O)Cc1ccc2c(c1)C(=O)c1ccccc1CO2
inactive: all assays above

CCNC(=O)NCc1cccc(Cl)c1
inactive: all assays above

O=C(O)[C@H](O)[C@@H](O)[C@H](O[C@@H]1O[C@H](CO)[C@H](O)[C@H](O)[C@H]1O)[C@H](O)CO
inactive: all assays above

C/C(=N/NC(=O)c1ccncc1)C(=O)O
inactive: all assays above

c1cnc(N2CCN(Cc3ccc4c(c3)OCO4)CC2)nc1
inactive: all assays above

CN1Cc2c(N)cccc2C(c2ccccc2)C1 (stereo not drawn)
inactive: all assays above

NS(=O)(=O)c1ccc(N2CCCCS2(=O)=O)cc1
inactive: all assays above

CN1CC(=O)N2[C@H](c3ccc4c(c3)OCO4)c3[nH]c4ccccc4c3C[C@@H]2C1=O
inactive: all assays above

CCCC(=O)O[C@]1(C(=O)CCl)[C@@H](C)C[C@H]2[C@@H]3CCC4=CC(=O)C=C[C@]4(C)[C@@]3(F)C(=O)C[C@@]21C
inactive: all assays above

NCCNC(=O)c1ccc(Cl)cn1
inactive: all assays above

CCN(CC)CCN
inactive: all assays above

C/C(=C(/OCCOc1ccc(Cl)cc1)c1ccc(Cl)cc1Cl)n1ccnc1
inactive: all assays above

CCCC(C(=O)OCCN(CC)CC)(c1ccccc1)c1ccccc1
inactive: all assays above

CCOC(=O)[C@H](CCc1ccccc1)N[C@H]1CCc2ccccc2N(CC(=O)O)C1=O
inactive: all assays above

COc1cc(C(=O)NCCCCCC(=O)O)cc(OC)c1OC
inactive: all assays above

CCCCCCCCCCCCCCNCCO
inactive: all assays above

CN1CCC(N(Cc2cccs2)c2ccccc2)CC1
inactive: all assays above

CCCCN(CCCC)CC(O)c1cc(Cl)cc2c1-c1ccc(Cl)cc1/C2=C/c1ccc(Cl)cc1 (stereo not drawn)
inactive: all assays above

C=CCOc1ccccc1OCC(O)CNC(C)C (stereo not drawn)
inactive: all assays above
